Where “and” joins values, the source holds several entries; their conditions need not be identical. Equal values may be shown once. Results filed as inconclusive are left out. More than one record can exist for a structure, and the calls need not agree. Calls of active or inactive are those of the source. How the source made its calls: active means hit-call score of the fitted dose curve at least 0.9, where 1 is the maximum; inconclusive means response in the unintended direction; inactive means score below 0.9.
The compounds below were run against Retinoic acid receptor RXR-alpha (Homo sapiens) (UniProt P19793) (assay: OT_NURR1_NURR1RXRa_0480: Odyssey Thera (OT) 8-hour HEK293T Protein Complementation Assay for Nurr1/retinoid X receptor (RXR) (AID 2283385)).
Method: OT_NURR1_NURR1RXRa_0480 is a cell-based assay that uses HEK293T, a human kidney cell line, with measurements taken at 8 hours after chemical dosing in a 384-well plate.OT_NURR1_NURR1RXRa_0480 is one of one assay component(s) measured or calculated from the OT_NURR1_NURR1RXRa_0480 assay. It is designed to make measurements of protein fragment complementation, a form of binding reporter, as detected with fluorescence intensity signals by Protein-fragment Complementation technology.Data from the assay component OT_NURR1_NURR1RXRa_0480 was analyzed into 1 assay endpoint. This assay endpoint, OT_NURR1_NURR1RXRa_0480, was analyzed in the positive analysis fitting direction relative to DMSO as the negative control and baseline of activity. Using a type of binding reporter, measures of receptor for gain-of-signal activity can be used to understand the binding at the pathway-level as they relate to the gene RXRA. Furthermore, this assay endpoint can be referred to as a primary readout, because the performed assay has only produced 1 assay endpoint. To generalize the intended target to other relatable targets, this assay endpoint is annotated to the nuclear receptor intended target family, where the subfamily is non-steroidal.
Protein-fragment complementation assay, or PCA, is a method for the identification and quantification of protein-protein interactions. In the PCA, the proteins of interest ("bait" and "prey") are each covalently linked to fragments of a third protein (e.g. DHFR, which acts as a "reporter"). Interaction between the bait and the prey proteins brings the fragments of the reporter protein in close proximity to allow them to form a functional reporter protein whose activity can be measured.

Sequence of Retinoic acid receptor RXR-alpha (Homo sapiens) (P19793 whole entry, looked up, the tested form may be a part): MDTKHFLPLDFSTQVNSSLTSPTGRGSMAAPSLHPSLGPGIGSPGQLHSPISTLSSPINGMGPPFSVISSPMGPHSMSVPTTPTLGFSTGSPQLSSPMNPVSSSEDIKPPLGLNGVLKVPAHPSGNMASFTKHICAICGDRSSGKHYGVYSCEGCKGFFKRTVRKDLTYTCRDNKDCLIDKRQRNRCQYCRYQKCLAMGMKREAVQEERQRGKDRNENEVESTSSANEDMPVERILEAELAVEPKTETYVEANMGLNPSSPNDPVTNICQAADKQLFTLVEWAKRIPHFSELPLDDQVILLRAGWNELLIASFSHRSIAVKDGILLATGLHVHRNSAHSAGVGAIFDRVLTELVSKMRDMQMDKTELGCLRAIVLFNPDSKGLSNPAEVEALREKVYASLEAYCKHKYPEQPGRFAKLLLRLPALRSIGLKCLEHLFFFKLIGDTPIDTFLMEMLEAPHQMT

SMILES | outcome | AC50
COc1ccc(C(c2ccc(OC)cc2)C(Cl)(Cl)Cl)cc1 | inactive | 66 µM (active)
CCCCC(CC)COC(=O)c1ccccc1C(=O)OCC(CC)CCCC (stereo not given) | inactive | 
CCOP(=S)(OCC)SCn1c(=O)oc2cc(Cl)ccc21 | inactive | 
C=CCC1=C(C)[C@@H](OC(=O)[C@@H]2[C@@H](C=C(C)C)C2(C)C)CC1=O | inactive | 31.5 µM (active)
C#CCOS(=O)OC1CCCCC1Oc1ccc(C(C)(C)C)cc1 (stereo not given) | inactive | 39.4 µM (active)
CC(Oc1ccc(Cl)cc1Cl)C(=O)O (stereo not given) | inactive | 
C=CC1(C)OC(=O)N(c2cc(Cl)cc(Cl)c2)C1=O (stereo not given) | inactive | 
Cc1ccc(-c2c(Cl)nc(C#N)n2S(=O)(=O)N(C)C)cc1 | inactive | 
COc1cnc(OC)n2nc(NS(=O)(=O)c3c(OCC(F)F)cccc3C(F)(F)F)nc12 | inactive | 
N#Cc1nn(-c2c(Cl)cc(C(F)(F)F)cc2Cl)c(N)c1S(=O)C(F)(F)F (stereo not given) | inactive | 
CC(C)C1(C)N=C(c2nc3ccccc3cc2C(=O)O)NC1=O (stereo not given) | inactive | 
CC(C)Oc1cc(-n2nc(C(C)(C)C)oc2=O)c(Cl)cc1Cl | inactive | 50 µM (active)
O=C(O)COc1nc(Cl)c(Cl)cc1Cl | inactive | 
CCOC(=O)C(Cl)Cc1cc(-n2nc(C)n(C(F)F)c2=O)c(F)cc1Cl (stereo not given) | inactive | 12.7 µM (active)
CCNc1nc(Cl)nc(NC(C)C)n1 | inactive | 
C=CCC1=C(C)C(OC(=O)C2C(C=C(C)C)C2(C)C)CC1=O (stereo not given) | inactive | 31.2 µM (active) and 33.1 µM (active)
CNC(=O)ON=CC(C)(C)SC | inactive | 

SMILES | outcome | AC50
COC(=O)C=C(C)OP(=O)(OC)OC | inactive | 
Cc1c(F)c(F)c(COC(=O)C2C(/C=C(\Cl)C(F)(F)F)C2(C)C)c(F)c1F (stereo not given) | inactive | 
CO/C=C(/C(=O)OC)c1ccccc1Oc1cc(Oc2ccccc2C#N)ncn1 | inactive | 
COC(=O)c1ccccc1C(=O)OC | inactive | 
CC1=C(C(=O)Nc2ccccc2)SCCO1 | inactive | 
COC(=O)C(C)Oc1ccc(Oc2ccc(Cl)cc2Cl)cc1 (stereo not given) | inactive | 
Fc1ccc(Oc2ccnc3cc(Cl)cc(Cl)c23)cc1 | inactive | 28.3 µM (active)
CCCCOC(=O)c1ccccc1C(=O)OCCCC | inactive | 
Cc1cc(Cl)ccc1OCC(=O)O | inactive | 
CCON=C(CC)C1=C(O)CC(c2c(C)cc(C)cc2C)CC1=O (stereo not given) | inactive | 
CCCCNC(=O)OCC#CI |  | 11.4 µM (active)
CC1COC(Cn2cncn2)(c2ccc(Oc3ccc(Cl)cc3)cc2Cl)O1 (stereo not given) |  | 11.4 µM (active)
COP(N)(=O)SC (stereo not given) | inactive | 
COC(=O)N(OC)c1ccccc1COc1ccn(-c2ccc(Cl)cc2)n1 | inactive | 
CCNc1nc(Cl)nc(NCC)n1 | inactive | 
COP(=S)(OC)Oc1nc(Cl)c(Cl)cc1Cl | inactive | 

— PubChem BioAssay (EPA / NIEHS)
